These molecules were tested on FRK. Details: concentration: 1 μM, replicates: in singlicate; n = 1.
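Further: KINOMEscan kinase panel screen.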

SMILES | %Inh
CCS(=O)(=O)c1ccc(OC)c(Nc2nccc(-c3c(-c4cccc(NC(=O)c5c(F)cccc5F)c4)nn4ncccc34)n2)c1 [GSK326180] | 61%
COc1cc(Nc2nccc(-c3c(-c4cccc(NC(=O)c5c(F)cccc5F)c4)nn4ncccc34)n2)cc(OC)c1OC [GSK327238] | 96.9%
COc1ccc(-c2coc3ccc(-c4nnc(SCc5ccc(OC)c(C(F)(F)F)c5)o4)cc23)cc1 | 0%
Oc1cc(Nc2ccnc3cc(I)ccc23)ccc1F [GW552771] | 72%
O=c1[nH]cc(-c2ccc(N3CCOCC3)cc2)c2sc(-c3cn[nH]c3)cc12 [GSK2276055] | 0%
FC(F)(F)c1ccc(/C=C/c2cncnc2Nc2ccc3[nH]c(Cc4ccccc4)nc3c2)cc1 [GW709199] | 10%
Nc1ncnc2c1nc(-c1ccccc1)n2-c1ccccc1 [SKF-97293] | 0%
Cn1cc(-c2ccc3c(c2)CCN3C(=O)Cc2cccc(Cl)c2)c2c(N)ncnc21 [GSK2606590] | 8%
Cc1ccc(C(=O)Nc2ccc(Nc3ccnc4cc(-c5nccs5)ccc34)cc2O)cc1.Cl [GW494702] | 67%
COc1cc(Nc2ncc3c(C)nc(-c4cc5ccccc5[nH]4)n3n2)cc(OC)c1OC [GW869516] | 39%
COc1ccc(CNC(=O)NC2CCN(c3ccnc(Nc4ccc(F)cc4)n3)CC2)cc1 [GSK1379788] | 0%
CCn1c(-c2nonc2N)nc2c(C#CC(C)(C)O)nc(OC[C@H](N)c3ccccc3)cc21 [GSK943949] | 0%
Cl.c1ccc(-c2ccc3c(Nc4ccc5[nH]ncc5c4)ccnc3c2)nc1 [GW440137] | 0%
COc1cccc(-c2ccc3c(NC(=O)C4CC4)n[nH]c3n2)c1 [SB-710903] | 0%
COc1cccc(C(=O)Nc2cccc(Oc3ccc4nc(NC(=O)C5CC5)cn4n3)c2)c1 | 94.9%
CNC(=O)c1ccccc1Nc1nc(Nc2ccc(N3CCOCC3)cc2)ncc1Cl.Cl [GSK1576028] | 86%
O=C(Nc1cccc(Oc2ccc3nc(NC(=O)C4CC4)cn3n2)c1)c1ccccc1C(F)(F)F | 30%
Cc1ccc(S(=O)(=O)Nc2ccc(Nc3nccc(Nc4cccc5[nH]ncc45)n3)cc2)cc1 [GSK581271] | 73%
Cc1cccc(NC(=O)Nc2ccc(Oc3ncnc4ccn(C)c34)cc2)c1 | 10%

SMILES | %Inh
CC(=O)Nc1nc2cnc(Nc3cc(NC(=O)c4cccc(C5(C#N)CC5)c4Cl)ccc3C)nc2s1 | 93.2%
COc1cccc(C2=C(Nc3ccc(Cl)c(C(=O)O)c3)C(=O)NC2=O)c1 [SB-390769] | 32%
CN(C)S(=O)(=O)c1cc(-c2ccc3nccc(-c4cccc(S(N)(=O)=O)c4)c3c2)cnc1N [GSK1669921] | 7%
O=C(Nc1ccccc1F)NC1CCN(c2ccnc(Nc3ccc(F)cc3)n2)CC1 [GSK1379800] | 0%
O=C(Nc1n[nH]c2cc(-c3ccoc3)ccc12)C1CC1 [SB-738481] | 0%
CSc1cccc2c(-c3ccncn3)c(-c3ccc(F)cc3)nn12 [GW514786] | 9%
CN(c1ccc(NC(=O)Nc2cc(C(F)(F)F)ccc2F)cc1)c1ccnc(Nc2ccc(S(N)(=O)=O)cc2)n1 [GW809893] | 99%
O=C(Nc1cccc(-c2nn3ncccc3c2-c2ccnc(Nc3ccccc3)n2)c1)c1c(F)cccc1F [GSK198271] | 89%
c1ccc(-c2n[nH]cc2Nc2ccnc3ccccc23)nc1 [GW694077] | 0%
Cl.Cl.NCC(C(=O)Nc1cc(Br)c(-c2ccnc3[nH]ccc23)s1)c1ccccc1 (stereo not shown) [GSK1269851] | 12%
O=C(Nc1cccc(-c2nn3ccccc3c2-c2ccnc(Nc3cccc(C(F)(F)F)c3)n2)c1)c1c(F)cccc1F [GSK292658] | 72%
Cc1ccc(C)c(NC(=O)NC2CCN(c3ccnc(Nc4ccc(F)cc4)n3)C2)c1 (stereo not shown) [GSK1379720] | 14%
COCCOCCOc1cc2ncc3c4ccc(C#N)cc4[nH]c3c2cc1OC | 16%
CN1CCN(Cc2cccc(-c3ccc4c(Nc5ccc(Oc6ccccc6)cc5)ccnc4c3)c2)CC1 [GW578342] | 19%
Cl.Cl.NCC(NCc1ccc(-c2ccnc3[nH]ccc23)s1)c1ccccc1 (stereo not shown) [GSK1321565] | 0%
Cn1cc(-c2ccc3c(c2)CCN3C(=O)Cc2cccc(F)c2)c2c(N)ncnc21 [GSK2603358] | 0%
Clc1ccc(-c2nn3ncccc3c2-c2ccnc(Nc3ccc4c(c3)OCCO4)n2)cc1 [GW829116] | 0%
Nc1ncc(-c2cccnc2)c2scc(-c3ccc4c(c3)CCN4C(=O)Cc3ccccc3)c12 [GSK683281] | 6%

From PMC5540273 (PLoS ONE, 2017)
